Compound activity: PubChem BioAssay, National Center for Advancing Translational Sciences (NCATS)
This is a sample that favours compounds with a hit; in the whole collection about 1.1% have one here.
BRCA1 expr act: qHTS Assay to Identify Small Molecule Activators of BRCA1 Expression | Potency, µM (series often up to 46.1 µM), hits mostly activators | AID 624202, 2012 | MCF7-BRCA1-FFLuc reporter, luminescence, 48 h; response scale: scaled: vehicle 0%, 10 µM genistein 100% | 380,000 tested, 1.1% active; note: nearly all actives have a fitted effect of over 80% in size
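Luminescence from a BRCA1-driven firefly luciferase in MCF7 cells was the read-out, taken 15 min after substrate addition following 48 h compound exposure at 37 °C. Data were normalized to a 10 microM genistein control and DMSO vehicle.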
miR-21 reporter: qHTS Assay for Modulators of miRNAs and/orActivators of miR-21; Potency, µM (titrated, usually from 38.3 µM), usual class: activators; 340,000 tested, under 10 active; HeLa miR-21 FLuc reporter, luciferase, 48 h;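 note: miR-21 action dims this reporter so a rising signal means less miR-21 action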
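Using DMEM plus 10% FBS, HeLa miR-21-FLuc cells are incubated with test compounds (final up to about 40uM) for 48 hours; firefly luciferase signal is then imaged following reagent-mediated lysis.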
Apoferritin bind: qHTS Assay for Identification of Novel General Anesthetics | Ferritin light chain (Equus caballus), P02791 | apoferritin/1-aminoanthracene competitive binding, fluorescence | Potency, µM (doses to about 77.5 µM), actives largely listed as inhibitors | 350,000 tested, 0.074% active | AID 485281, 2010; note: nearly all actives have a fitted effect of over 20% in size
Target sequence (P02791 2-175 limits assumed): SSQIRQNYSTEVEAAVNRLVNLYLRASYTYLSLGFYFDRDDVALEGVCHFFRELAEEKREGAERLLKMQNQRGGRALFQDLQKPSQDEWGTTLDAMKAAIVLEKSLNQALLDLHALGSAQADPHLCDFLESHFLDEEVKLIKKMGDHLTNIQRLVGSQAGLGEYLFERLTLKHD
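In PBS, apoferritin at 10 uM is loaded with 1-AMA from a 50% saturated solution. After 10 min of compound exposure at ambient temperature, reduced 535 nm fluorescence indicates probe displacement.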
p53 reactivator: qHTS assay for re-activators of p53 using a Luc reporter | Potency, µM (doses to about 92.2 µM), actives largely listed as activators | AID 504706, 2011 | 320,000 tested, 0.063% active | H1299 p53-A138V BP100-luciferase reporter, luminescence, 24 h; note: nearly all actives have a fitted effect of over 45% in size
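H1299 (p53-null), stable ts p53-A138V + BP100-Luc; 1000 cells/well, Opti-MEM/10% FBS; cpd 4 pt, 1:5; 24 h, 37 deg C, 5% CO2; detection reagent 10 min RT; luminescence.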
Large screens that a line does not name were inactive. Calls come from the whole dose curve; as a rule, active = well fitted curve in the direction sought with a large enough effect; inconclusive = small, poorly fitted or top-dose-only effect, or another doubt; inactive = no such curve, though single readings can be large; an effect the other way counts as inactive or inconclusive.

Nc1cccc2cccnc12	none (no result: miR-21 reporter, Apoferritin bind, p53 reactivator)
NC(=O)c1ccccc1NC(=O)CCc1ccccc1	BRCA1 expr act 11µM, p53 reactivator inconclusive
COc1cccc(-c2ccc(SCc3ccccn3)nn2)c1	BRCA1 expr act 5µM
O=C(O)CCC(=O)Nc1ccccc1C(=O)NCCc1ccccc1	BRCA1 expr act 8.9µM, p53 reactivator inconclusive
CC1CCCCN1Cc1c(O)ccc2c(=O)c(-c3ccc(Cl)cc3)coc12 (stereo unspecified)	BRCA1 expr act 10µM
Cc1ccccc1OCC1Cc2c(nc(N)c(C#N)c2N)O1 (stereo unspecified)	BRCA1 expr act 6.3µM, p53 reactivator inconclusive
CC(C)(C)C(=O)Oc1ccc2cc(-c3ccc4ccccc4n3)c(=O)oc2c1	BRCA1 expr act 14µM, p53 reactivator inconclusive
C=CCn1cccc(C(=O)Nc2ccc(C)c(Cl)c2)c1=O	BRCA1 expr act 4.5µM, p53 reactivator inconclusive
O=c1cc(-c2ccc(O)cc2)oc2ccc(O)cc12	BRCA1 expr act 2.8µM, p53 reactivator inconclusive
N#Cc1c(N)nc2c(c1N)CC(CO)O2 (stereo unspecified)	none
COc1ccc([C@H]2Cc3cccc(O)c3C(=O)O2)cc1O	none (no result: miR-21 reporter, Apoferritin bind)
CCCC1(C)Nc2ccccc2-c2nc3ccccc3n21 (stereo unspecified)	BRCA1 expr act 8.9µM, p53 reactivator inconclusive
O=c1cc(-c2cccc(O)c2)oc2ccc(O)cc12	none (no result: BRCA1 expr act, miR-21 reporter, p53 reactivator)
COc1ccc(N(CC(=O)NCCc2cccc(C)c2)S(=O)(=O)c2c(C)nn(C)c2C)cc1	none (no result: p53 reactivator)
CCOC(=O)c1c(C)[nH]c(CCC(=O)NC(C)c2ccccc2)c1C (stereo unspecified)	none (no result: BRCA1 expr act, p53 reactivator)
C1=C(c2cc3ccccc3cn2)CCCC1	BRCA1 expr act 10µM, p53 reactivator inconclusive (no result: miR-21 reporter, Apoferritin bind)
O=c1cc(-c2ccccc2)oc2cc(O)cc(O)c12	BRCA1 expr act inconclusive (no result: miR-21 reporter, p53 reactivator)
Clc1ccc(-c2ccc(SCc3ccccn3)nn2)cc1	BRCA1 expr act inconclusive
O=C(NCCc1ccccc1)c1cccc(Br)c1	BRCA1 expr act 13µM, Apoferritin bind inconclusive
CC(C)CN1CCC(Oc2cccc(C(=O)NCCc3ccccc3)c2)CC1	p53 reactivator 40µM
O=C(N/N=C/c1c(F)cccc1Cl)c1cc(C2CC2)[nH]n1	BRCA1 expr act 11µM, p53 reactivator inconclusive
O=C1c2ccccc2C(=O)N1Cc1ccccc1F	none
O=c1oc2ccccc2cc1-c1nnc(NCc2ccco2)s1	p53 reactivator inconclusive
Cc1ccc(NC2CCCN(C(=O)C3CCCCC3)C2)cc1C (stereo unspecified)	none
CCOC(=O)C12CC1/C(=N\O)c1ccccc1O2 (stereo unspecified)	none (no result: BRCA1 expr act, miR-21 reporter, p53 reactivator)
Cc1ccc(-n2ncc(Cl)c2C(=O)NCc2ccccc2)cc1	BRCA1 expr act 11µM
O=C(CCCc1ccccc1)Nc1ccccn1	none
Cc1ccc(OCC(=O)Nc2nnc(C3CCCO3)s2)c(Br)c1 (stereo unspecified)	none
O=C(N/N=C/c1ccc(O)cc1)c1cc(C2CC2)[nH]n1	none
COc1ccc(-c2ccc(SCc3ccccn3)nn2)cc1OC	none
O=C(NCCc1ccccc1)c1cccc(NC(=O)C2CC2)c1	BRCA1 expr act 6.3µM (no result: miR-21 reporter, Apoferritin bind, p53 reactivator)
CC(C)(C)S(=O)(=O)c1cnc(-c2ccc(Cl)cc2)nc1N	BRCA1 expr act 2.8µM
Cc1ccc2nc(Cl)c3cc(C(=O)N4CCCC(C)C4)sc3c2c1 (stereo unspecified)	Apoferritin bind inconclusive (no result: BRCA1 expr act, p53 reactivator)
N#Cc1c(N)nc2c(c1N)CC(COc1ccccc1)O2 (stereo unspecified)	BRCA1 expr act 11µM, p53 reactivator inconclusive
COc1ccc2oc(=O)c(-c3nnc(N)s3)cc2c1	BRCA1 expr act 14µM
Cc1ccc(Cl)cc1N1CCN(C(=O)c2cn(C)c3ccc(S(=O)(=O)N4CCCCC4)cc3c2=O)CC1	none (no result: BRCA1 expr act, p53 reactivator)
Cc1sc(NC(=O)/C=C/c2ccco2)c(C(=O)O)c1C	BRCA1 expr act 2.2µM
CC(=O)c1ccc(NC(=O)CCn2cccn2)cc1	none (no result: BRCA1 expr act, p53 reactivator)
c1ccc2c(c1)NC1(CCCC1)n1c-2nc2ccccc21	p53 reactivator inconclusive
CCN(Cc1ccccc1)C(=O)CCc1nnc(CCCc2ccccc2)o1	BRCA1 expr act 11µM
CCN(Cc1ccccc1)C(=O)COC(=O)[C@@H]1CCCN1C(=O)c1cccs1	none (no result: miR-21 reporter, Apoferritin bind)
Cc1ccnc(NC(=O)CCCc2ccccc2)c1	BRCA1 expr act 11µM, p53 reactivator inconclusive
O=c1cc(-c2ccc(O)cc2)oc2cc(O)cc(O)c12	BRCA1 expr act 22µM (no result: miR-21 reporter, p53 reactivator)
O=C(COc1ccccc1F)NNC(=O)c1cccc(-n2cccc2)c1	none
Nc1nnc(-c2cc3ccccc3oc2=O)s1	BRCA1 expr act 7.9µM
CSc1nc(N)nc(-c2cccs2)c1C#N	none
Cn1cccc1C(=O)NNC(=O)COc1ccccc1F	BRCA1 expr act 13µM, p53 reactivator inconclusive
Fc1ccc2cnc(C3=CCCCC3)cc2c1	p53 reactivator inconclusive (no result: miR-21 reporter, Apoferritin bind)
COc1ccc2nc(/C=N/NC(=O)CCNC(=O)OC(C)(C)C)ccc2c1	BRCA1 expr act 6.3µM, p53 reactivator inconclusive
O=c1oc2cc(O)ccc2cc1-c1ccccc1	BRCA1 expr act 10µM, p53 reactivator inconclusive
O=[N+]([O-])c1cccc(-c2ccc(SCc3ccccn3)nn2)c1	BRCA1 expr act 6.3µM, Apoferritin bind inconclusive, p53 reactivator inconclusive
COc1ccc(NC(c2ccc(F)cc2)c2nnc(-c3ccccc3Cl)o2)cc1Cl (stereo unspecified)	none (no result: BRCA1 expr act, p53 reactivator)
C=CCn1cccc(C(=O)Nc2ccc(OC)c(Cl)c2)c1=O	none
Cc1ccc(C(=O)NCC(=O)Nc2cc(C)ccn2)cc1	none (no result: miR-21 reporter, Apoferritin bind)
Cc1ccc(S(=O)(=O)N2CCN(c3nc(-c4ccc(CN5CCNCC5)s4)nc4ccccc34)CC2)cc1	none (no result: miR-21 reporter, Apoferritin bind, p53 reactivator)
CC(=O)Oc1ccc(-c2cc3ccccc3oc2=O)cc1	BRCA1 expr act 13µM (no result: miR-21 reporter, Apoferritin bind, p53 reactivator)
Cc1ccc(-c2nnn(CCC(=O)NC(C)(C)C)n2)cc1	BRCA1 expr act 14µM, p53 reactivator inconclusive
CC(=O)Oc1ccc(-c2cc3c(OC(C)=O)cc(OC(C)=O)cc3oc2=O)cc1	none (no result: miR-21 reporter, Apoferritin bind, p53 reactivator)
O=C(NCCc1ccccc1)/C(=N\O)c1ccccc1	BRCA1 expr act 1.3µM, p53 reactivator inconclusive
COc1ccc([C@H]2Cc3cc(O)cc(O)c3C(=O)O2)cc1O	BRCA1 expr act 10µM (no result: miR-21 reporter, Apoferritin bind)
COCC(C)N1CCC(Oc2cccc(C(=O)NCCc3ccccc3)c2)CC1 (stereo unspecified)	p53 reactivator inconclusive
Cc1ccnc(NC(=O)CCNC(=O)c2ccc(Cl)cc2)c1	BRCA1 expr act 13µM
Cc1ccc2c(CC(=O)Nc3ccc(S(=O)(=O)N4CCC(C)CC4)cc3)coc2c1	none (no result: BRCA1 expr act, p53 reactivator)
CC(C)Sc1nc(N)nc(-c2cccs2)c1C#N	BRCA1 expr act 4µM
O=C(N1CCN(c2ncccn2)CC1)C12CC3CC(CC(C3)C1)C2	none (no result: miR-21 reporter, Apoferritin bind, p53 reactivator)
C=CCn1cccc(C(=O)Nc2ccc(Cl)cc2)c1=O	BRCA1 expr act 5.6µM
O=C(NCCCc1ccccc1)c1cccc(NC(=O)C2CCCC2)c1	none (no result: miR-21 reporter, Apoferritin bind, p53 reactivator)
O=c1cc(-c2ccccc2)oc2cc(O)ccc12	BRCA1 expr act 10µM (no result: miR-21 reporter, p53 reactivator)
